Screening data deposited in PubChem by Broad Institute.
Wnt bcat act: activates Wnt/beta-catenin signaling in a reporter cell assay; 300,000 tested, 1.2% active; AID 743398; activation, % at 9.35 µM; activator, plate reader; in the data active means activation above about 30%, passing the limit was not always enough;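 further: 0% = neutral control wells and 100% = positive control wells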
MITF act: MITF TRPM1 promoter activation in melanoma cells. SK-MEL-5 TRPM1-promoter luciferase, 24 h; % of positive control, neutral wells = 0. activation, % at 12.5 µM. 300,000 tested, 0.75% active;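 active means mean activation of at least 80% with every replicate also reaching 80%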;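 further: 0% = neutral control wells and 100% = parthenolide positive control wells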
TRPM1 prom inh: MITF TRPM1 promoter inhibition in SK-MEL-5 cells; SK-MEL-5 TRPM1 promoter luciferase, 24 h; inhibition, % at 12.5 µM; 330,000 tested, 0.83% active;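 active means mean inhibition across replicates of 60% or more, whatever share of single replicates reaches that level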
esBAF inh: inhibitors of esBAF chromatin remodeling in mouse ES cells; Bmi1-luciferase knock-in reporter, 24 h; 100% = twice the neutral-well signal; reporter increase, % at 12.5 µM; 350,000 tested, 2% active; in the data active means activation above about 40%;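 further: 0% = median of the plate's neutral control wells and 100% = double that signal; a rise in the Bmi1 reporter signal indicates esBAF inhibition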
PAX8 reporter: inhibitors of PAX8 transcriptional activity in RMG-I cells. RMG-I TPO-luciferase reporter, SteadyGlo, 24 h. inhibition, % at 12.6 µM. 360,000 tested, 1.2% active. AID 652154;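 active means mean replicate inhibition at least 60% with every replicate also reaching 60%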;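 further: luciferase light reporting Pax8 driven TPO promoter activity; plate controls were median of neutral control wells for no effect and mitoxantrone controls for full effect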
EWS-Fli block: EWS/Fli transcriptional activity inhibition; A673 NR0B1-luciferase reporter, viability-normalised; inhibition, % at 12.6 µM; 350,000 tested, 0.67% active;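 active means mean inhibition of at least 50% after viability correction, with every replicate also passing that limit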;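 further: firefly luciferase signal divided by Alamar Blue viability fluorescence both relative to DMSO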
Numbers without * were called inactive; x = no result shown. Shown are actives, neighbours in structure and some others; about 4% of the full set was active somewhere.

SMILES	Wnt bcat act	MITF act	TRPM1 prom inh	esBAF inh	PAX8 reporter	EWS-Fli block
C/C=C/c1cnc2c(c1)C(=O)N([C@H](C)CO)C[C@H](C)[C@H](CN(C)C(=O)C1CCOCC1)O2	x	x	x	1	-6	-4
Cc1cc2ncc(-c3ncc(C(F)(F)F)cc3Cl)cn2n1	6	8	-7	x	x	54*
COc1ccccc1-c1cc2nc(C)c(CCC(=O)NCc3ccc(F)cc3)c(C)n2n1	3	7	-5	x	-20	1
CO[C@@H](CN(C)C(=O)c1cnccn1)[C@H](C)CN([C@H](C)CO)S(=O)(=O)c1ccccc1	x	x	x	0	x	-10
C[C@@H]1CCCCO[C@H](CN(C)S(=O)(=O)c2ccc(Cl)cc2)[C@@H](C)CN([C@@H](C)CO)C(=O)c2cc(NC(=O)Nc3ccc(C(F)(F)F)cc3)ccc2O1	x	x	x	-2	82*	45
COc1cccc(-c2nnc(N(C)C(=O)C3CCOC3)s2)c1 (stereo unspecified)	12	67	-65	32	-90	x
COc1ccc(C#Cc2ccc3c(c2)O[C@@H](CN(C)C(=O)CN2CCOCC2)[C@@H](C)CN([C@@H](C)CO)S3(=O)=O)cc1	x	x	x	1	36	-13
COCCNC(=O)CSc1nc2cc(OC)c(OC)cc2c(=O)n1Cc1ccc(OC)cc1	-2	-2	0	6	9	x
COc1ccccc1-c1coc2cc(O)cc(O)c2c1=O	x	31	-32	46*	x	x
CCCNC(=O)C[C@@H]1C[C@H]2c3cc(NC(=O)Nc4ccccc4F)ccc3O[C@H]2[C@@H](CO)O1	x	x	x	0	-28	-136
CO[C@@H]1CN(C)C(=O)c2ccc(NS(=O)(=O)C3CCCCC3)cc2OC[C@@H](C)NC[C@@H]1C	x	x	x	3	-19	3
CCOC(=O)Cc1ccc(NC(=O)c2ccc(C(C)(C)C)cc2)cc1	x	-8	6	-72	x	x
C[C@H](CO)N1C[C@H](C)[C@H](CN(C)C(=O)Cc2ccccn2)Oc2ncc(C#C[C@@H](C)O)cc2C1=O	x	x	x	-3	x	-5
Cc1ccc(-c2ccc3c(c2)O[C@H](CN(C)Cc2ccncc2)[C@@H](C)CN([C@H](C)CO)S3(=O)=O)cc1	x	x	x	-34	x	72*
Cc1cc(C(=O)CSc2nnc(-c3ccccc3F)o2)c(C)n1Cc1cccs1	-1	2	3	-2	23	x
O=C(Nc1nc2cc3c(cc2s1)OCO3)c1ccco1	14	-6	10	-69	33	64*
Cc1ccc(-n2nnc(-c3cccnc3Cl)n2)cc1	31*	61	-61	-8	-98	-2
CCCC#Cc1cnc2c(c1)C(=O)N([C@@H](C)CO)C[C@@H](C)[C@@H](CN(C)C(=O)Nc1cccc(F)c1)O2	x	x	x	5	33	1
CCCOCc1ccc(O)c2ncccc12	15	-69	69*	-4	31	30
CC1=C/C(=C(/c2cc(C)c(O)c(Br)c2)c2ccccc2S(=O)(=O)O)C=C(Br)C1=O	0	-46	47	-43	77*	-32
COc1cccc(OCc2cc(C(=O)N3CCCC3c3ccccn3)no2)c1 (stereo unspecified)	28	80	-74	60*	-133	-76
O=C(CSc1ccccn1)Nc1ccc2c(c1)OCO2	28	x	x	x	-26	-47
O=c1[nH]nnc2c1ncn2C1OC(CO)C(O)C1O (stereo unspecified)	-2	x	x	-4	97*	6
O=C(Nc1ccccc1F)N1C[C@@H]2[C@H](c3ccccc31)[C@@H](CO)N2C(=O)C1CC1	x	x	x	49*	-36	-31
CC(C)(O)C#Cc1ccc(C(=O)Nc2ccc3c(c2)OCO3)s1	31*	47	-51	63*	-77	x
SMILES	Wnt bcat act	MITF act	TRPM1 prom inh	esBAF inh	PAX8 reporter	EWS-Fli block
COc1ccc(/C(C)=N/Nc2nc3ccccc3nc2C)cc1	1	x	-26	37	18	-28
N#CC(C#N)=C1C=CC=CN1/C(=C\c1ccco1)C(=O)c1ccc(Br)cc1	-38	-85	85*	x	102*	x
O=c1c(-c2ccc(F)cc2)coc2cc(O)ccc12	x	75	-62	33	x	x
COc1ccc(C(=O)c2ccc(Cl)cc2)cc1	1	x	-47	46*	x	x
COc1ccc(Nc2nc(N3CCOCC3)nc(N3CCOCC3)n2)cc1	-4	x	-34	8	14	-18
O=C(Nc1ccccc1)c1nnsc1S(=O)c1ccc(Cl)cc1 (stereo unspecified)	-3	-29	24	44*	x	x
CC(OC(=O)c1ccc(S(C)(=O)=O)c([N+](=O)[O-])c1)C(=O)NC1C2CC3CC(C2)CC1C3 (stereo unspecified)	-2	x	x	-57	106*	50
CCCC#Cc1ccc2c(c1)O[C@@H](CN(C)Cc1ccc3c(c1)OCO3)[C@@H](C)CN([C@H](C)CO)S2(=O)=O	x	x	x	-29	x	33
